Bioassay records from PubChem.
KB-V1 MDR tox = KB-V1 MDR subline cytotoxicity; KB-V1 MDR cells viability, CellTiter-Glo, 72 h; Potency, µM (highest dose often 46.1 µM), most hits filed as cytotoxic; 400,000 tested, 3.4% active; AID 1347076; note: % is set by controls: 0 for no effect and ±100 for the full control effect; nearly all actives have a fitted effect of over 60% in size
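KB-V1 MDR subline cells in DMEM (phenol-red free, 10% FBS) exposed to compounds in qHTS concentration series for 72 h at 37 degrees C. Viability read by CellTiter-Glo luminescence; concentration-effect curves fitted after normalization and correction.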
KB-3-1 tox = KB-3-1 parental cell cytotoxicity | KB-3-1 viability, CellTiter-Glo ATP luminescence, 72 h | Potency, µM (top dose mostly 46.1 µM), actives largely listed as cytotoxic | 400,000 tested, 1.4% active | AID 1347075; note: % is set by controls: 0 for no effect and ±100 for the full control effect; nearly all actives have a fitted effect of over 60% in size
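Cytotoxicity measured as CellTiter-Glo luminescence after 72 h at 37 C. Compound titrations were pinned onto drug-naive KB-3-1 parental adenocarcinoma cells grown in DMEM with 10% FBS, and normalized data fitted to concentration-response curves.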
ELG1 repair inh = inhibitors of ELG1-dependent DNA repair in HEK293T cells | HEK293T ELG1-luciferase reporter, luminescence, 16 h; DNA damage induced by 5-fluorouridine | Potency, µM (titrated, usually from 46.1 µM), inactives show top-dose activity change, negative = inhibition, most hits filed as inhibitors | 330,000 tested, 2.3% active; note: % is set by controls: 0 for no effect and ±100 for the full control effect; nearly all actives have a fitted effect of over 55% in size
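Step one: seed 2,000 cells per well. Step two: pin-transfer compound or DMSO alongside 5-fluorouridine. Step three: incubate 16 hr, 37 °C, 5% CO2. Step four: add ONE-Glo, wait 30 min, read luminescence.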
SW480 rereplic = inducers of DNA re-replication in SW480 colon cancer cells. SW480 DNA re-replication, Hoechst DNA content imaging, 48 h. Potency, µM (titrated, usually from 46.1 µM), for the others: at the highest dose re-replication activation, hits mostly activators. AID 624297. 340,000 tested, 1.8% active; note: % of control where 0% means no effect; nearly all actives have a fitted effect of over 55% in size
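First, 250 cells per well were seeded. Next, compound or vehicle (23 nL) was pinned in, plates sat 48 hr at 37 C. Finally Hoechst was added for 40 min before fluorescence scanning.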
MCF10A rereplic = induces DNA re-replication in MCF 10a normal breast cells; MCF 10A DNA re-replication, Hoechst nuclear intensity, 48 h; Potency, µM (doses to about 46.1 µM), for the others: at the top dose activity, positive = re-replication, actives largely listed as activators; 350,000 tested, 2.9% active; AID 624296; note: % of control where 0% means no effect; nearly all actives have a fitted effect of over 50% in size
* hit, by the source's call. Most compounds without a hit are left out; they make up all but 8.1% or so of the library. Calls come from the whole dose curve; as a rule, active = well fitted curve in the direction sought with a large enough effect; inconclusive = small, poorly fitted or top-dose-only effect, or another doubt; inactive = no such curve, though single readings can be large; an effect the other way counts as inactive or inconclusive. Potency is the fitted concentration of half-maximal effect.

For COc1ccccc1CC(=O)NC1CCCCCC1 the results were KB-V1 MDR tox inactive, KB-3-1 tox inactive, ELG1 repair inh 16.6%, SW480 rereplic -35.9% and MCF10A rereplic -8.6%.
For CCOC(=O)CN1C(C(=O)c2ccccc2)=C(OC(=O)c2ccccc2)c2ccccc2S1(=O)=O the results were KB-V1 MDR tox inactive and KB-3-1 tox inactive.
`CNC(=O)CSCc1cnn(-c2ccccc2)c1-n1cccc1` gave KB-V1 MDR tox 16.4µM*, KB-3-1 tox inactive, ELG1 repair inh inconclusive, SW480 rereplic -5.4% and MCF10A rereplic 2.7%.
Screening CCOC(=O)c1c(C)[nH]c(C(=O)COC(=O)CNC(=O)c2ccccc2Cl)c1C returned KB-V1 MDR tox inactive, KB-3-1 tox inactive, ELG1 repair inh inconclusive, SW480 rereplic -1.3% and MCF10A rereplic 4.7%.
O=C(NCCCN1CCOCC1)c1ccc(Br)cc1Br was read as ELG1 repair inh 23.8%.
Screening Cc1ccc(S(=O)(=O)N2CCOCC2)cc1C(=O)OCC(=O)N1CCCCC1 returned KB-V1 MDR tox 18.4µM*, KB-3-1 tox inactive, ELG1 repair inh 6.6%, SW480 rereplic -3.9% and MCF10A rereplic 13.2%.
`O=C(NCCc1csc(-c2cccnc2)n1)c1ccc(Cl)cc1` gave KB-V1 MDR tox inactive, KB-3-1 tox inactive, ELG1 repair inh -9.0%, SW480 rereplic inconclusive and MCF10A rereplic 11.6µM*.
COc1ccccc1N=Nc1ccc(O)c2ncccc12 was read as KB-V1 MDR tox inconclusive, KB-3-1 tox inactive, ELG1 repair inh inconclusive, SW480 rereplic 9.5% and MCF10A rereplic 17.9%.
`Cc1ccc2nc(N3CCN(C(=O)CCC(=O)O)CC3)nc(-c3ccccc3)c2c1` gave KB-V1 MDR tox inactive, KB-3-1 tox inactive, ELG1 repair inh -0.3%, SW480 rereplic 14.3% and MCF10A rereplic 20.6µM*.
`CC(C)NC(=O)NC(=O)COC(=O)Cc1c(F)cccc1Cl` gave KB-V1 MDR tox inactive, KB-3-1 tox inactive, ELG1 repair inh -1.6%, SW480 rereplic -11.8% and MCF10A rereplic -15.4%.
